Results reported in PubChem BioAssay AID1347073 (National Center for Advancing Translational Sciences (NCATS), 2019).
About 200 (0.44%) of roughly 45,000 compounds were called active. Roughly 7% stayed inconclusive and do not appear here. Shown is part of a subset that was picked to be rich in actives. Values without a mark were called inactive. The call rests on the fitted dose curve; in most records, active means well fitted activation curve with a large enough effect; inconclusive means small, poorly fitted or top-dose-only effect; inactive means no such curve, though single readings can be large or run the other way.

Test: qHTS of TDP-43 Inhibitors: NCGC Sytravon Library Screen; further: nearly all actives have a fitted effect of over 55% in size; on growth rescue (activation): 0% is about no effect
Conditions: yeast TDP-43 toxicity rescue, BacTiter-Glo growth, 24 h; series mostly up to 46.1 µM; growth rescue (activation): at the top concentration
Description: The goal of this project is to identify new chemical probes capable of reversing the toxicity associated with TDP-43 which is associated with frontotemporal lobar degeneration and amyotrophic lateral sclerosis. These compounds will provide a complementary approach to deciphering the tangled mechanisms of toxicity and protection that we have uncovered through genome-wide genetic screens and are beginning to uncover in a large-scale proteomics analysis with mass spectroscopy. To this end, a miniaturized assay was developed to be screened against the Molecular Libraries Small Molecule Repository (MLSMR) to discover TDP-43 inhibitors. Please note that in the set-up this yeast-based assay compounds that inhibit as TDP-43, have a read-out as activators. NIH Chemical Genomics Center [NCGC] NIH Molecular Libraries Probe Centers Network [MLPCN] Assay Submitter (PI): Susan Lindquist, Whitehead Institute/MIT MLPCN Grant: R21 NS060957
Dispense 2.5 microL yeast galactose medium per 1536-well plate, pin compound, dispense 2.5 microL TDP-43 expressing yeast in galactose medium at OD600=0.02 (pregrown in raffinose medium to mid-log phase) per well, incubate for 24 hr at 30 deg C, and cell growth will be measured using 5 microL of Bactiter/Glo reagent to entire plate and read using Luminescence Protocol in ViewLux.
Potency means the concentration at half of the fitted maximal effect.

Row | Compound | growth rescue (activation) | Potency
1 | O=C(O)c1ccccc1CSc1nc2ccccc2s1 |  | 11.2 µM (active)
2 | CCCCNC(=O)N(O)C1N(/N=C/c2ccccc2O)C(=S)SC1(C)C (stereo not drawn) | 13.7% | 
3 | O=C(CCn1nnc2ccccc2c1=O)N[C@@H](Cc1c[nH]c2ccccc12)C(=O)O | -8.31% | 
4 | Cc1ccc(N2CCN(C(=O)c3cccs3)CC2)c(C)c1 | 12.1% | 
5 | O=C(O)c1ccc(/C=N/NC(=O)c2ccc(Br)cc2)cc1 | 8.15% | 
6 | O=[N+]([O-])c1ccc(N2CCN(c3ccc(O)cc3)CC2)c(Cl)c1 |  | 12.6 µM (active)
7 | O=C(NC1CCCC1)C(c1c(F)cccc1Cl)N(C(=O)c1csnn1)C1CC1 (stereo not drawn) | 13.1% | 
8 | COc1ccc(C(=O)Nc2ccc(N3CCC(C)CC3)cc2)cc1Br | 5.41% | 
9 | O=C(COC(=O)c1ccc([N+](=O)[O-])o1)NC12CC3CC(CC(C3)C1)C2 | 9.8% | 
10 | Cc1ccc(S(=O)(=O)N(Cc2ccc(Cl)cc2)c2ccccc2C(=O)NCc2cccnc2)cc1 | 18.2% | 
11 | COc1ccc(C(=O)OCc2cc(=O)n3ccsc3n2)cc1F | 21.7% | 
12 | COc1ccc(N2CCN(c3ccc([N+](=O)[O-])cc3Cl)CC2)cc1 | 3.99% | 
13 | O=C(NCc1ccc(F)cc1)c1cc(C2CCCCN2C(=O)c2cccs2)on1 (stereo not drawn) | 22.8% | 
14 | Cc1ccc(OCC(=O)NCCCNC(=O)c2ccco2)cc1C | 9.61% | 
15 | CC1(C(=O)NCc2ccc3c(c2)OCO3)CCN1C(=O)Cc1cccc2ccccc12 (stereo not drawn) | 22.8% | 
16 | OC[C@@H]1CN(Cc2ccc3c(c2)OCO3)C[C@H](n2cnc3c(NCc4ccco4)ncnc32)O1 | 8.28% | 
17 | COc1ccc(-n2cnnc2SCC(=O)Nc2cccc(S(N)(=O)=O)c2)cc1 | -0.153% | 
18 | Cc1cc(C)cc(NC(=O)CSc2ccccc2)c1 | 13.4% | 
19 | O=C(O)C(F)(F)C(NCc1ccccc1)c1ccccc1 (stereo not drawn) | -7.2% | 
20 | CCn1c(CSc2nc(C)cc(C)n2)nnc1SCC(N)=O | 2.73% | 
21 | CN(CCc1ccccn1)C(=O)CCC1CCCN(Cc2ccccc2OC(F)F)C1 (stereo not drawn) | 1.51% | 
22 | Cc1cc(=O)[nH]c(SCC(=O)Nc2ccc(Br)cc2)n1 | 0.754% | 
23 | N/C(=N/O)c1cccn1Cc1ccccc1[N+](=O)[O-] | 4.53% | 
24 | O=C(CN1C(=O)NC2(CCCC2)C1=O)NCC1CCCO1 (stereo not drawn) | -2.83% | 
25 | O=C(NCc1cccnc1)c1cc(C2CCCN(C(=O)CCCc3ccccc3)C2)on1 (stereo not drawn) | 2.36% | 
26 | Cc1nc2c(OCc3cccc(Cl)c3)cccn2c1N(C)CC1CC1 | 7.14% | 
27 | Cc1noc(/C=C/c2ccco2)c1S(=O)(=O)N1CCC(C(=O)Nc2ccc(Cl)cn2)CC1 | 3.65% | 
28 | COc1ccc(-c2n[nH]c(C)c2-c2ccccc2OC)c(O)c1 | -0.59% | 
